# Results from PMC11062922 (Nature Chemical Biology, 2023).
# Where two headings read alike, the source gives them in different places.
# Experiments:
# Parameters in all cases: species or system human, MV4-11 + K-562 + COLO205 + SK-N-BE2 + OVCAR-8
# CDK16 = conditions: read-out: apparent Kd, n = 1
# CSNK1D = conditions: read-out: apparent Kd; compound concentrations: 100 nM and 1000 nM (sheet 'Samples'), CATDS: 2.68711493268559E-2; n = 1
# MAPK10 = conditions: read-out: apparent Kd, n = 1
# MAPK9 = conditions: read-out: apparent Kd, n = 1
# BCR = conditions: read-out: apparent Kd; compound concentrations:100 nM and 1000 nM (sheet 'Samples'); n = 1
# CAMKK2 = conditions: read-out: apparent Kd; compound concentrations:100 nM and 1000 nM (sheet 'Samples'); n = 1
# CHEK1 = conditions: read-out: apparent Kd; compound concentrations:100 nM and 1000 nM (sheet 'Samples'); n = 1
# EPHA4 = conditions: read-out: apparent Kd; compound concentrations:100 nM and 1000 nM (sheet 'Samples'); n = 1
# EPHA5 = conditions: read-out: apparent Kd; compound concentrations:100 nM and 1000 nM (sheet 'Samples'); n = 1
# EPHB2 = conditions: read-out: apparent Kd; compound concentrations:100 nM and 1000 nM (sheet 'Samples'); n = 1
# EPHB4 = conditions: read-out: apparent Kd; compound concentrations:100 nM and 1000 nM (sheet 'Samples'); n = 1
# PRKAG2 = conditions: read-out: apparent Kd, n = 1
# TNK1 = conditions: read-out: apparent Kd; compound concentrations:100 nM and 1000 nM (sheet 'Samples'); n = 1
# TNK2 = conditions: read-out: apparent Kd; compound concentrations:100 nM and 1000 nM (sheet 'Samples'); n = 1
# MARK3 = conditions: read-out: apparent Kd, n = 1
# RPS6KA4 = conditions: read-out: apparent Kd, n = 1
# STK4 = conditions: read-out: apparent Kd, n = 1
# PRKACA = conditions: read-out: apparent Kd, n = 1
# AURKA = conditions: read-out: apparent Kd; compound concentrations:100 nM and 1000 nM (sheet 'Samples'); n = 1
# PRKACB = conditions: read-out: apparent Kd; compound concentrations:100 nM and 1000 nM (sheet 'Samples'); n = 1
# [1] = compound concentrations:100 nM and 1000 nM (sheet 'Samples')
smiles,measurement,setting,value
c1cnn2ncc(-c3ccnc(Nc4ccc5c(c4)OCCO5)n3)c2c1 [GW806290X],potency estimated from few doses,"CDK16; compound concentrations: 100 nM and 1000 nM (sheet 'Samples'), CATDS: 2.45493373786023E-2",989 nM
same,potency estimated from few doses,CSNK1D,761 nM
same,potency estimated from few doses,"MAPK10; compound concentrations: 100 nM and 1000 nM (sheet 'Samples'), CATDS: 2.29064571505532E-2",1230 nM
same,potency estimated from few doses,"MAPK9; compound concentrations: 100 nM and 1000 nM (sheet 'Samples'), CATDS: 2.34417692705663E-2",1140 nM
CC(=O)N[C@@H](Cc1ccc(OP(=O)(O)O)cc1)C(=O)N[C@H]1CCC(=O)N2CCC[C@@H](C(=O)NCc3ccc(Cl)cc3)N2C1=O [RO0325308-000],potency estimated from few doses,BCR,604 nM
same,potency estimated from few doses,CAMKK2,1320 nM
same,potency estimated from few doses,CHEK1,1950 nM
same,potency estimated from few doses,EPHA4,843 nM
same,potency estimated from few doses,EPHA5,770 nM
same,potency estimated from few doses,EPHB2,56.3 nM
same,potency estimated from few doses,EPHB4,59.9 nM
same,potency estimated from few doses,PRKAG2; [1],570 nM
same,potency estimated from few doses,TNK1,468 nM
same,potency estimated from few doses,TNK2,51.7 nM
COc1cc[nH]c1/C=C1\C(=O)Nc2ccc(F)c(C#CC3(O)CCNCC3)c21.Cl [RO0282986-001],potency estimated from few doses,"CDK16; compound concentrations: 100 nM and 1000 nM (sheet 'Samples'), CATDS: 3.6317667749827198E-2",71.4 nM
same,potency estimated from few doses,"MAPK10; compound concentrations: 100 nM and 1000 nM (sheet 'Samples'), CATDS: 9.5486825617733494E-3",1600 nM
same,potency estimated from few doses,"MAPK9; compound concentrations: 100 nM and 1000 nM (sheet 'Samples'), CATDS: 1.5639148944551099E-2",359 nM
same,potency estimated from few doses,"MARK3; compound concentrations: 100 nM and 1000 nM (sheet 'Samples'), CATDS: 1.4968914388982501E-2",398 nM
same,potency estimated from few doses,"RPS6KA4; compound concentrations: 100 nM and 1000 nM (sheet 'Samples'), CATDS: 2.8007008589504299E-2",111 nM
same,potency estimated from few doses,"STK4; compound concentrations: 100 nM and 1000 nM (sheet 'Samples'), CATDS: 1.59534503193824E-2",343 nM
O=C(O)C(F)(F)F.O=c1[nH]ccc2nc(N[C@@H]3CCNC3)nc(Nc3cc(Cl)cc(Cl)c3)c12 [GSK2188764A],potency estimated from few doses,CHEK1,711 nM
same,potency estimated from few doses,MARK3; [1],153 nM
same,potency estimated from few doses,PRKAG2; [1],632 nM
same,potency estimated from few doses,RPS6KA4; [1],472 nM
same,potency estimated from few doses,STK4; [1],913 nM
Cl.Cl.NC(CNC(=O)c1cc(Br)c(-c2ccnc3[nH]ccc23)s1)c1ccccc1.NC(CNC(=O)c1cc(Br)c(-c2ccnc3[nH]ccc23)s1)c1ccccc1 (stereo not shown) [GSK1322949A],potency estimated from few doses,"PRKACA; compound concentrations: 100 nM and 1000 nM (sheet 'Samples'), CATDS: 2.91010350116075E-2",1300 nM
CNc1cc(-c2ccc3c(N)n[nH]c3c2)nc(N)n1 [GSK2224810A],potency estimated from few doses,PRKAG2; [1],1090 nM
CCn1c(-c2cccnc2O)nc2cnccc21 [SB-736715],potency estimated from few doses,"CDK16; compound concentrations: 100 nM and 1000 nM (sheet 'Samples'), CATDS: 1.2342830833646699E-2",2030 nM
same,potency estimated from few doses,"MAPK9; compound concentrations: 100 nM and 1000 nM (sheet 'Samples'), CATDS: 1.25360352526476E-2",1950 nM
same,potency estimated from few doses,"PRKAG2; compound concentrations: 100 nM and 1000 nM (sheet 'Samples'), CATDS: 1.6059828940045699E-2",1130 nM
same,potency estimated from few doses,"STK4; compound concentrations: 100 nM and 1000 nM (sheet 'Samples'), CATDS: 1.39715497774644E-2",1510 nM
CC(C)Oc1ccc2c(-c3ccnc(Nc4ccc(N5CCN(C)CC5)cc4)n3)cnn2n1 [GW696155X],potency estimated from few doses,AURKA,602 nM
same,potency estimated from few doses,CDK16; [1],1910 nM
same,potency estimated from few doses,MAPK10; [1],1250 nM
same,potency estimated from few doses,MAPK9; [1],1010 nM
CS(=O)(=O)CCn1c(=O)c(Oc2ccc(F)cc2F)cc2cnc(NC3CCOCC3)nc21 [RO5027956-000],potency estimated from few doses,BCR,693 nM
same,potency estimated from few doses,CAMKK2,1270 nM
same,potency estimated from few doses,CHEK1,1500 nM
same,potency estimated from few doses,EPHA4,896 nM
same,potency estimated from few doses,EPHA5,751 nM
same,potency estimated from few doses,EPHB2,720 nM
same,potency estimated from few doses,EPHB4,519 nM
same,potency estimated from few doses,MAPK10; [1],127 nM
same,potency estimated from few doses,MAPK9; [1],494 nM
same,potency estimated from few doses,PRKACA; [1],2090 nM
same,potency estimated from few doses,PRKACB,977 nM
same,potency estimated from few doses,PRKAG2; [1],497 nM
same,potency estimated from few doses,TNK1,487 nM
same,potency estimated from few doses,TNK2,521 nM
